The full ranking holds about 35,000 sequences; the median of “fluorescence intensity (a.u.)” is about 10,000, and the highest 2% start at about 52,000. This excerpt belongs to a sample that is enriched for the highest values.
target: T1, OsWOX13 (Oryza sativa, UniProt Q5QMM3 1-267); test: protein-binding microarray (RPBM); PBS, 2% BSA, 51.3 ng/ul salmon testes DNA, 50 uM zinc acetate, 200 nM TF, 25 C, 1 h; high values mean tight binding; settings: protein: recombinant; tags: N-terminal polyhistidine and DsRed monomer fusion (pET32a); label: CyDye5-dUTP incorporated in the synthesized complementary strand; 3' TTTTT single-stranded linker to array surface; dsDNA, one strand shown
T1 sequence: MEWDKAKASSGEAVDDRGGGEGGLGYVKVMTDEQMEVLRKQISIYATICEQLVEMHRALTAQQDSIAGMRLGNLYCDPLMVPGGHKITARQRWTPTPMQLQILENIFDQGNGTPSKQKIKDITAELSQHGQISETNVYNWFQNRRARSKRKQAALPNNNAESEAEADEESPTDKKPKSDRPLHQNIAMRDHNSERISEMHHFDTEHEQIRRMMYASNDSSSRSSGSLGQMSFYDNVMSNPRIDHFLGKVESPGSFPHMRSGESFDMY
Outline: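 In PBS with 2% BSA, salmon testes DNA and 50 µM zinc acetate, 200 nM protein was incubated on a custom Agilent array at 25 °C for 1 h and then washed off. The array had been made double-stranded by primer extension with Cy5-dUTP and blocked with 2% BSA. The proteins were transcription factors fused N-terminally to polyhistidine and DsRed, expressed in E. coli BL21-CodonPlus and purified on Ni–NTA. The binding signal is per-feature fluorescence intensity (arbitrary units) from an Axon 4000B scanner.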

| Sequence | binding signal |
| --- | --- |
| TAATTGATTAATTAATAATACTCCAGCTGCAGCAACGGCACGGAGTCACCTAGTGCAG | 47300 fluorescence intensity (a.u.) |
| GTACCTACCAGTAATTAATCAGCAGGCTCACTGTAATCAACGGAGTCACCTAGTGCAG | 3470 fluorescence intensity (a.u.) |
| GTTTTGATAAATTGATTTAAAACGCTTTATAAGAAGTGTCCGGAGTCACCTAGTGCAG | 43800 fluorescence intensity (a.u.) |
| CGGTCAAATTATCCAAATTAATTAAAGAGGGAACTCGGTCCGGAGTCACCTAGTGCAG | 35300 fluorescence intensity (a.u.) |
| TTGTGATTTGTTAGAATTGTATTTTACAATGTGTAGTATGCGGAGTCACCTAGTGCAG | 39800 fluorescence intensity (a.u.) |
| CTTATTAACATTTAATTTGGTTTCTTCCTTAATTTGTATCCGGAGTCACCTAGTGCAG | 12600 fluorescence intensity (a.u.) |
| TACCTTAATTTATTGATTGCACTCTTGTTCTCACACGGTTCGGAGTCACCTAGTGCAG | 53200 fluorescence intensity (a.u.) |
| CCTTAATTTTCAGTGTTAGTAATTTTCATTAACTAATTCTCGGAGTCACCTAGTGCAG | 16200 fluorescence intensity (a.u.) |
| ATCATGATTGCATGATTGATTGCACATTTGCATCATTTCCCGGAGTCACCTAGTGCAG | 63400 fluorescence intensity (a.u.) |
| CCTAATTACTCCATGATTTGATAATATGACGCTACAGTAACGGAGTCACCTAGTGCAG | 25000 fluorescence intensity (a.u.) |
| GGTGATTGCATTTGATTGGGTGGAAAAGGTTTGATTTTGTCGGAGTCACCTAGTGCAG | 64900 fluorescence intensity (a.u.) |
| ACATTAACAAACTCTATCTTAACATTTAGATGCAAGAGCCCGGAGTCACCTAGTGCAG | 3790 fluorescence intensity (a.u.) |
| AGTCAGATGCTCATAATTGAAAGAAATGCTAGGGCCTGAACGGAGTCACCTAGTGCAG | 15200 fluorescence intensity (a.u.) |
| CCCTAAATTTCCGCGAAATCAGCAACCGAACACAGATTAGCGGAGTCACCTAGTGCAG | 7110 fluorescence intensity (a.u.) |
| ATTAATTAAAGCTAATTAAACGATGTTGTTTATTAGGCTTCGGAGTCACCTAGTGCAG | 58700 fluorescence intensity (a.u.) |
| ATATTTTAAATAGTACTAAATTATTCTATAAATTTGGTCACGGAGTCACCTAGTGCAG | 4350 fluorescence intensity (a.u.) |
| ATTTGATCCAAATTATATGGTTATTAATCAAATCCCATAGCGGAGTCACCTAGTGCAG | 10200 fluorescence intensity (a.u.) |
| GCAGAAATGATTGCACTTCAATTATTGAGTAAAACAGATTCGGAGTCACCTAGTGCAG | 30000 fluorescence intensity (a.u.) |
| TCCTGATTTCGCCGCCACTTGTAGCATCTGCCCGTGGGGTCGGAGTCACCTAGTGCAG | 5510 fluorescence intensity (a.u.) |

| Sequence | binding signal |
| --- | --- |
| TTCTAATTAATCACGCGTTAATGGACCGCTCCGTTTTCCGCGGAGTCACCTAGTGCAG | 42300 fluorescence intensity (a.u.) |
| TCGTGATTAGAATCTTAATCTCTAGCCTGTCTTTGCTTGCCGGAGTCACCTAGTGCAG | 56200 fluorescence intensity (a.u.) |
| TTTTGCAATGTGATTTGCTGGTTTGGATAGTGGAGAAGTTCGGAGTCACCTAGTGCAG | 3300 fluorescence intensity (a.u.) |
| TTTATATTATTTGTCAATCTTATTGTCAACTTATTAATCACGGAGTCACCTAGTGCAG | 5140 fluorescence intensity (a.u.) |
| TTGAATGACTACGAATTTGTTTAAATATTTGCATTCCATCCGGAGTCACCTAGTGCAG | 7180 fluorescence intensity (a.u.) |
| GAGAGACGGTTTAATCAAGGAGCAGTTGATGGGAGAGGCGCGGAGTCACCTAGTGCAG | 4550 fluorescence intensity (a.u.) |
| ATTAATAATGTATAATTTATTTTAGTGGTATTAATGTTGTCGGAGTCACCTAGTGCAG | 22400 fluorescence intensity (a.u.) |
| GTCATCATTGATTGATATGATTTTGTATGTGTGAGCAATGCGGAGTCACCTAGTGCAG | 59400 fluorescence intensity (a.u.) |
| TTTAGTAATTGGTAGAGCTCAAATTTCTAAATTTAACTTCCGGAGTCACCTAGTGCAG | 6730 fluorescence intensity (a.u.) |
| TTTAATCTTTAATATTGATTTTGCCACCAACTAAAACGGCCGGAGTCACCTAGTGCAG | 4660 fluorescence intensity (a.u.) |
| CTTGAGATGATTAGACTCCTAATGTAGCTCATGATTATATCGGAGTCACCTAGTGCAG | 14400 fluorescence intensity (a.u.) |
| ATGAAGAAACTGTTGGTGATTTGACAAGTAGGCTTGGTTCCGGAGTCACCTAGTGCAG | 6530 fluorescence intensity (a.u.) |
| AATGATTAGAATTTGGTAAAGTAGAGGACAAAGATAAAATCGGAGTCACCTAGTGCAG | 7910 fluorescence intensity (a.u.) |
| AAACCATTAGCGCATAATTTATTGAGTTTTAATTATTTCACGGAGTCACCTAGTGCAG | 6070 fluorescence intensity (a.u.) |
| GTTGATGAGAGTGAAATTTGATTGACAAAGGATTGACTGGCGGAGTCACCTAGTGCAG | 64400 fluorescence intensity (a.u.) |
| TAGATTGATTGTTACTCCGTACATAACCTTGTCTTCTTCGCGGAGTCACCTAGTGCAG | 55400 fluorescence intensity (a.u.) |
| GTCAATTTAGATTGCCGCGCTTACAATTAGTTCTCAGGAACGGAGTCACCTAGTGCAG | 15100 fluorescence intensity (a.u.) |
| GAGGGAGTACTAATTATTTAATTTGATGATTATAATACTTCGGAGTCACCTAGTGCAG | 17900 fluorescence intensity (a.u.) |
| GTGATTGGATCTGTAATTATCAATCTCTCTCTCTCTCTCTCGGAGTCACCTAGTGCAG | 64600 fluorescence intensity (a.u.) |

| Sequence | binding signal |
| --- | --- |
| TGAAGATTGATGAGATGGACGGTACCATTGCCGATGCTGTCGGAGTCACCTAGTGCAG | 56700 fluorescence intensity (a.u.) |
| GCTAATCATAGACTAATTAGGCTTAAAAGATTTGTCTCGCCGGAGTCACCTAGTGCAG | 37200 fluorescence intensity (a.u.) |
| AATTTAATCTTTAATTAATTTATTTCTCGCCTCTCTTAACCGGAGTCACCTAGTGCAG | 4610 fluorescence intensity (a.u.) |
| AATCAATTATAACCATTTTCTATTTAATTACCTCACGCACCGGAGTCACCTAGTGCAG | 25700 fluorescence intensity (a.u.) |
| CTGGATTGATTGGGAGTGTTGGGTTTCGGGCTAGATCTGGCGGAGTCACCTAGTGCAG | 65200 fluorescence intensity (a.u.) |
| ATTAAAATTATGAAATTTTAATGATTCATTAATCTCAAGACGGAGTCACCTAGTGCAG | 14100 fluorescence intensity (a.u.) |
| GTGTATCATCTAGGTCCTAAATTGACACATCCCCTCTAGGCGGAGTCACCTAGTGCAG | 10100 fluorescence intensity (a.u.) |
| ATGAAATGATTTGATTGAAATATTATGAAATGATTTGAGACGGAGTCACCTAGTGCAG | 39500 fluorescence intensity (a.u.) |
| GCAGCCTAGATTGACAATAGATGAATTGGAGCTAGTAGTGCGGAGTCACCTAGTGCAG | 35400 fluorescence intensity (a.u.) |
| TTGAGCACTAATTAATCATTAGGTGGCCTAATCAACAGCTCGGAGTCACCTAGTGCAG | 22000 fluorescence intensity (a.u.) |
| ACAAATTGAGTGTTATAGTGAGATGGCATCGGAGATGAGCCGGAGTCACCTAGTGCAG | 32400 fluorescence intensity (a.u.) |
| TTTAACACAAATGAGAACTTGATCGATTCCTCGTATTGTTCGGAGTCACCTAGTGCAG | 3850 fluorescence intensity (a.u.) |
| TCCCCTCTGATTAATTAATTAATTAATTAATTAGCTAAAACGGAGTCACCTAGTGCAG | 65500 fluorescence intensity (a.u.) |
| TTGGCCTTCAATCATTGACACTTGGACAGAACAAATCAATCGGAGTCACCTAGTGCAG | 26000 fluorescence intensity (a.u.) |
| GAACTTTACCGAATTTGTAAATTAGATGTAAACTCATTTTCGGAGTCACCTAGTGCAG | 3580 fluorescence intensity (a.u.) |
| TATCAAATTTATCCATTTGTTAATGTTGTAATAATTAAAACGGAGTCACCTAGTGCAG | 6890 fluorescence intensity (a.u.) |
| TCTATAAATTGGCCTAGTACCTGGAAAGTGAAATCTGCCACGGAGTCACCTAGTGCAG | 7920 fluorescence intensity (a.u.) |
| TTATTTGACACAATGCGATTGAATTGGGGTGCAGGAGTATCGGAGTCACCTAGTGCAG | 6780 fluorescence intensity (a.u.) |
| ACGTTATTAATTACTTAGTACTACTATGAGTTAACTATGGCGGAGTCACCTAGTGCAG | 18500 fluorescence intensity (a.u.) |

Reference: publication PMC7819943, “Rice protein-binding microarrays: a tool to detect cis-acting elements near promoter regions in rice”
